Screening data as filed in PubChem.
This is one part of a sample in which hits are shown more often than they occur.
Pf Dd2 inh: qHTS Primary assay for Inhibitors of Plasmodium falciparum Dd2 growth in vitro. P. falciparum Dd2 growth, SYBR Green, 72 h. Potency, µM (top dose mostly 28.9 µM), usual class: inhibitors. 4.3% of 120,000 active. AID 1347417, 2020; active = well fitted inhibition curve with a large enough effect; also: nearly all actives have a fitted effect of over 65% in size
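Readout: SYBR Green fluorescence, 485 nm excitation, 535 nm emission, after ~16 h lysis at 37C. Before that, Dd2-infected red cells (2.5% hematocrit) grew 72 h with compound, 29 uM top final concentration.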
Each line names hits and unclear results; the compound was inactive in the other large screens.

COCCn1cnnc1C(C)Nc1nc(-c2cccnc2)nc2c1CNC2 (stereo not drawn)	none
COc1ccc(-c2cn3c(n2)CO[C@@H](CNC(=O)C2CCCC2)C3)cc1	none
N#C/C(=C\c1ccc(Cl)cc1)c1nc2ccccc2[nH]1	none
O=C(O)c1ccc(CN2CCC3(CC2)CC(C(=O)O)N(C(=O)C2CC2)C3)cc1 (stereo not drawn)	none
COc1ncccc1-c1ncc2c(n1)OCCN(Cc1ccccc1)C2=O	none
CCNC(=O)N1CCC2(CC1)CC(N(CC)CC)CCO2 (stereo not drawn)	none
O=C(NC[C@H]1O[C@@H](CO)[C@@H](O)[C@H]1N1CCN(c2cccc(C(F)(F)F)c2)CC1)Nc1ccccc1	none
CCC(=O)Nc1ccc(-c2c(-c3ccc(F)cc3)nn(-c3ccc(F)cc3)c2OC(C)=O)cc1	none
Cc1nc(-c2cccs2)cc([C@H]2CN3CC[C@H]2C[C@@H]3COC(=O)Nc2cccc(C(F)(F)F)c2)n1	Pf Dd2 inh 7.9µM
CSc1cccc(NC(=O)NC[C@H]2C[C@@H]3CCN2C[C@@H]3CN2CCN(c3ncccn3)CC2)c1	none
CCC1c2nccn2CCCN1C(=O)c1c(C)noc1C (stereo not drawn)	none
O=C([C@@H]1C[C@H](F)CN1S(=O)(=O)c1cccc(Cl)c1)N1CCCCC1	none
Cc1noc(C)c1Cn1cc2c3c(cccc31)[C@H](CC(C)C)N[C@H](C(=O)O)C2	none
Cc1cccc(-n2nc(C)c(CCC(=O)N3CCSCC3)c2Oc2ccccc2C)c1	Pf Dd2 inh 8.9µM
O[C@H]1[C@H](NCC2CCCC2)[C@@H](c2ccccc2)C[C@H]1O	Pf Dd2 inh 1.78µM
Nc1cccn2nc(-c3ccccc3)nc12	none
CC(C)NC(=O)N1CCN(C(=O)c2cccs2)[C@H](C(=O)N[C@@H](Cc2cccnc2)C(N)=O)C1	none
COCCOC1CCOC2(CCN(C(=O)COc3ccccc3)CC2)C1 (stereo not drawn)	Pf Dd2 inh 11µM
Cc1ccc(C(=O)N2CCn3c(nn(-c4cccc(Cl)c4)c3=O)C2)cc1	none
O=C(Cn1cccc1-c1nc(-c2ccc(F)cc2)no1)Nc1ccc(Cl)cc1	none
O=C(NCCc1ccccc1)c1ccc2c(c1)N(Cc1ccc(F)cc1)C(=O)c1ccccc1S2	none
CS(=O)(=O)c1ccc(-c2cnc([C@@H]3COCCN3C3CCNCC3)[nH]2)cc1	none
CCN1c2cc(C(=O)Nc3cc(F)ccc3F)ccc2C(=O)N2CCCCCC21 (stereo not drawn)	none
Cc1nc2ncnn2c(C)c1CCC(=O)N1CCN(c2ccc(F)cc2)CC1	none
COc1cccc(C(=O)NCCC2CCN(C(=O)Nc3ccc(C)c(F)c3)CC2)c1	none
COCCNC(=O)[C@@H]1Cc2cn(Cc3ccccn3)c3cccc(c23)[C@H](CC(C)C)N1	none
Cc1noc(C)c1CC(=O)N1Cc2ccccc2OC2(CCN(C(=O)NC(C)C)CC2)C1	none
N#C/C(=C/c1cn(Cc2ccc(F)cc2)c2ccccc12)C(=O)Nc1cccc(Cl)c1	Pf Dd2 inh 10µM
COC1CCOC2(CCN(C(=O)COc3ccccc3)CC2)C1 (stereo not drawn)	none
COc1ccc(-c2n[nH]c3c2C(c2ccccn2)N(C)C3=O)cc1 (stereo not drawn)	none
COc1ccc(CCN2C(=O)c3[nH]nc(-c4ccccc4O)c3C2c2ccc(O)c(OC)c2)cc1 (stereo not drawn)	Pf Dd2 inh 10µM
CCOC(=O)N1CCC(NC(=O)c2cnn(-c3cccc(Cl)c3C)c2C2CCN(C(=O)OC(C)(C)C)CC2)CC1	none
COc1ccc(Cc2nc3nccc(-c4ccc5c(c4)OCCCO5)n3n2)cc1	none
CCn1ncc(N2CCCC(CC(=O)NCCc3ccccc3)C2)cc1=O (stereo not drawn)	none
Cn1ccc(NC(=O)[C@@H]2C[C@@H](c3ccc(F)cc3)N(Cc3ccccc3)C2)n1	Pf Dd2 inh 13µM
Cc1ccccc1CN1C(=O)c2ccccc2Sc2ccc(C(=O)OCc3ccco3)cc21	Pf Dd2 inh 8.9µM
O=C(c1ccoc1)N1CC[C@@H](c2ccc3ccccc3c2)[C@H](O)C1	none
COc1ccc(-c2nnc3n2CCN(C(=O)c2ccc(F)cc2)C3)cc1	none
CC1=C[C@@H](CN2CCN(c3cnccn3)CC2)[C@H](C(C)C)C[C@H]1Cc1nnc(-c2ccc([N+](=O)[O-])cc2)o1	none
Cc1ccc(CN2C(=O)c3ccccc3Sc3ccc(C(=O)OCc4ccco4)cc32)cc1	none
Cn1cc(CN2C[C@H](C(=O)NCc3cccc(F)c3)C[C@H]2c2cccc(C(F)(F)F)c2)cn1	Pf Dd2 inh 8.9µM
CCn1ccnc1CN1CCCC12CCN(c1ccc(C(F)(F)F)cn1)CC2	none
Cn1cc(CN2C[C@H](C(=O)Nc3ccn(C)n3)C[C@@H]2c2cccc(C(F)(F)F)c2)cn1	none
COc1ccc(Nc2ncc3c(n2)CCN(Cc2cc(Br)cs2)C3)c(OC)c1	none
COc1ccc(CN2CCNc3cc(Nc4ccccc4)ncc3C2)cc1O	none
Cc1nc(CN2C[C@H](C(=O)NCc3cccc(F)c3)C[C@@H]2c2ccc(F)cc2)cs1	Pf Dd2 inh 14µM
Cc1cc(-c2nc(CC(C)C)nn2-c2ccccn2)cc(S(N)(=O)=O)c1C	none
COc1ccccc1Nc1ncc2c(n1)CCN(Cc1cc(F)cc(F)c1)C2	none
COc1ccccc1NC(=O)N(Cc1ccc2c(c1)OCO2)C1CCN(Cc2ccccc2)CC1	Pf Dd2 inh 11µM
CCc1nnc(SCc2nc(-c3ccc(OC)c(OC)c3)oc2C)c2cc3sc(C)cc3n12	none
COCC1CN(C(C)=O)CC12CCN(Cc1ccc(OC)c(C)c1)CC2 (stereo not drawn)	none
COc1ccc(CC(=O)NCCc2sc(-c3ccc(Cl)cc3)nc2C)cc1OC	none
COCCC(=O)N1[C@H]2CC[C@@H]1c1cnc(-c3ccccc3)nc1C2	none
COc1ccc(CCNC(=O)c2ccc3c(c2)N(Cc2ccc(Cl)cc2)C(=O)c2ccccc2S3)cc1OC	Pf Dd2 inh 7.9µM
CC#CCn1cc2c3c(cccc31)[C@H](CC(C)C)N[C@H](C(=O)N1CCN(CCO)CC1)C2	Pf Dd2 inh 10µM
Cc1ccc(C)c(CN2C(=O)c3ccccc3Sc3ccc(C(=O)NCc4ccc5c(c4)OCO5)cc32)c1	Pf Dd2 inh 8.9µM
Cc1ncoc1C(=O)N1CCCC1C(=O)Nc1cccc(-c2ccc(F)cc2)c1 (stereo not drawn)	none
Cc1ccc(NC(=O)C2CCCN(S(=O)(=O)c3ccc(F)cc3)C2)cc1 (stereo not drawn)	none
CN(C)c1ccc(-c2nnc([C@H]3CCN(Cc4ccccc4F)C3)o2)cc1	none
O=C(c1ccccc1OCC1CCCNC1)N1CCCCC1 (stereo not drawn)	none
COc1ccccc1OCCNC(=O)C(C)C1CCOCC1 (stereo not drawn)	none
Cn1ccnc1CN1CCCC(CCc2ccccc2)C1 (stereo not drawn)	Pf Dd2 inh 11µM
CC(C)COc1ccc(C(=O)N2CCN(CCc3ccncc3)CC2)cc1	none
COCCOC1CCN(C(=O)COc2ccccc2)CC1	none
O=C(Nc1cccnc1)[C@H]1CN(Cc2ccccc2)C[C@H]1C(=O)O	none
COCC[C@]1(O)CCN(Cc2cc(F)ccc2-n2cccn2)C[C@H]1C	none
COc1ccc2c(c1)C=C(CN1CCCC(O)(CN(C)C)C1)CO2 (stereo not drawn)	none
